From PubChem BioAssay AID1508600 (Functional Genomics Laboratory (NCATS/FGL), 2020)
In all, about 53,000 sequences went through this assay and about 3,700 (7%) were called active.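 How the source made its calls: active means gene knockdowns whose robust z-score for IL-1 alpha signal is at least 2 or at most -2, so actives lie on both sides; inactive means the rest.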 The entries come from a sample that favours actives as a whole.

assay: Components of the Cytosolic LPS Sensing Pathway: Gene Identification via Genome-wide siRNA Screen; details: RAW264.7 macrophages, IL-1a HTRF, actives lie on both sides, screened at 100 nM (by protocol), cells primed 5 h with Pam3CSK4 first;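 further: robust z of the log signal after scaling to non-targeting control siRNA wells of the plate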
Method in brief: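 Using IL-1a HTRF as read-out, the screen measured release from RAW264.7 cells after 48h siRNA knockdown (100 nM), 5 h Pam3CSK4 priming and 24 h cytosolic LipidA. Values were expressed relative to negative-control wells as robust z-scores.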

Sequence	z-score
GGAUGACCUUGAAAGCAGUTT against Usp29	-0.677 (inactive)
GGUUCGCCCUUGGAAAUGGTT against Dmap1	-0.258 (inactive)
CGAAUGGCUAUCAGUGAGGTT against Tbc1d20	-1.04 (inactive)
GGCUGGUGAAAGUCAAGGUTT against Arid4a	0.503 (inactive)
GCAACUUGUCAGAUGUUUCTT against Trpm7	3.35 (active)
CCCUCAAUGGCCUCAAACUTT against Elavl3	-1.29 (inactive)
GGCUCUAACAUGACAAUUUTT against Hyal1	-0.251 (inactive)
GCCAAUGAAAGAGACGUAGTT against Fam81a	-0.421 (inactive)
GGGUUCAAAAGCCCAUAUUTT against Gm6787	0.206 (inactive)
GGAACAUAUGCAGAAUUUATT against Adgrb3	0.509 (inactive)
GGUACAACUGCUCAUUUUUTT against Rhbdd1	-0.0082 (inactive)
CCUACUAUACAAUUCUGCUTT against Clns1a	0.556 (inactive)
CCAAAAGUGGAGAGCGACATT against Cnrip1	-1.32 (inactive)
GGAGAUGAAAUCUACAAAUTT against Igfbp1	-0.592 (inactive)
UAGGAGAUAUCUGCUACCGTT against Fbxw16	-2.53 (active)
GCACUUCAGUUUACAAAACTT against Mier3	-0.891 (inactive)
CGAGAGGUUUGUCCAUAGATT against Tac4	-0.86 (inactive)
GGGUAUUAAAACCUCACUUTT against 4931406H21Rik	-2.58 (active)
GCUUUUCGGAGCUCUAUAUTT against Sipa1	-2.23 (active)
GGGAGCAGAUUGAAACAGUTT against Eri2	-0.546 (inactive)
CUACUUCGAGAACAUGGGUTT against Tpgs1	-0.749 (inactive)
GGAUCAUAUAUGAAGCACATT against Mybl1	-2.16 (active)

Sequence	z-score
GGAGAGAGGACAACUUCUCTT against Mrm1	1.3 (inactive)
GGUGCCCACUAACUUAGAATT against Tbx21	2.3 (active)
GCUAUGUGGACGUGACCUATT against Chrnb4	-0.739 (inactive)
GGACCCAAGAAGAUGACGUTT against 0610010K14Rik	-0.694 (inactive)
GGACCCUUAGGAAAUGUGCTT against S100a10	-1.13 (inactive)
GGAAAGAAGAAAUGAGAAGTT against Gm9871	-1.57 (inactive)
GGUUCACGGGUUCUAAGAUTT against Eif1b	2.35 (active)
GGAUUGCUUUUGAGCAACATT against Ccdc125	-2.05 (active)
GGACAUGUGGAAAUGGAUATT against Arhgap4	1.97 (inactive)
GGUCUAGCUCAAAAUCCCATT against Srek1	-1.3 (inactive)
GGCAAACCGACAGACUUCUTT against Riok1	-0.033 (inactive)
CCGCCAGGGAAACAAAUACTT against Zfp414	-1.21 (inactive)
CGCAGACAACAAAGUAGAATT against Sars	0.738 (inactive)
GCCACAGAAAGUGAUUGAGTT against Rbp7	-0.418 (inactive)
CCUGUCUGUUUGAGGACGUTT against Adora2a	-0.701 (inactive)
GGCUAUCUGCUUAUGCUGGTT against Ptch2	-0.314 (inactive)
GGAACGUACAGGAUAAUCUTT against Krt79	4.28 (active)
GGUUUUGUUAUGGUAAGUCTT against Vdr	-0.573 (inactive)
GGCCAACAUCUGCUAUGUCTT against Hao2	-2.58 (active)
GCACUAAAUCCUUUGAUAUTT against Olfr307	1.08 (inactive)
GGUUCGACGAAGAUCAGAGTT against Akap1	-0.634 (inactive)
GGCAGAAGCCGUUAGAGAUTT against Cep295nl	0.35 (inactive)

Sequence	z-score
GGGCUUGUUUGACUUUCAUTT against Btd	0.175 (inactive)
GGGCAACCCACAAUAAAAATT against B9d1	-1.66 (inactive)
GGCUAAGAAACUGAAGAGATT against Ccm2l	-1.59 (inactive)
GGUACUUUAUAGGAACAGUTT against Zbtb41	-0.973 (inactive)
CCAUAAUAGAGGCAAUUACTT against Wscd1	0.302 (inactive)
GGAUGUAGAUGUUGGUUUUTT against Kcnj14	2.52 (active)
CCAUCCCAUAUGUUCCGGUTT against Ptms	0.94 (inactive)
CCCUCGUUGAAUUAAACUUTT against Zfp385b	0.88 (inactive)
GGUCUCUCAUUACCACAUUTT against Olfr69	1.75 (inactive)
GCCAGUGUUGGUUAUAAAATT against Isg15	0.673 (inactive)
GGACACACUCUACUUCCCATT against Mrgprg	-0.196 (inactive)
GGAGCUGGAAGAGUGGUAUTT against Clta	-0.535 (inactive)
CCUGCAUUAUUUAUGAAAGTT against Mfap3l	-0.449 (inactive)
CGGACUCUGUGUUCUUAGATT against Alg3	2.68 (active)
CCAGAAAACCAAACAACAGTT against Olfr1357	0.287 (inactive)
CCAUGUUCCAGUUAAUGACTT against Ptch1	-0.419 (inactive)
GCUUGAUGACUCUAAACCUTT against Runx2	1.29 (inactive)
AAUGCAAACAAUGCAAAUGTT against Mt2	-0.174 (inactive)
UCCAAGCUGUUGUUUAUACTT against Acsl1	-0.0655 (inactive)
GCCUUCAAGCCAAAGAUAGTT against Lin54	-0.582 (inactive)
CCAAGUCUUGUAGUGGAGUTT against Vdac3	-0.269 (inactive)
GGAAGAUUUGUUCUAUACUTT against Epgn	0.593 (inactive)

Sequence	z-score
GGCUUUAACAUCAAAGCAATT against Mgarp	0.0459 (inactive)
GCCUACAAUCGAGACAGUUTT against Sgca	1.15 (inactive)
GGAACUUGACAAAGUCUACTT against Panx1	1.2 (inactive)
GCGGCAUCUACUUAAUAUGTT against Acer2	2.12 (active)
GGUUUGAAUCAAAUUGUACTT against Hyou1	-1.12 (inactive)
GGCUACGAUCCUACAGUGGTT against Rhebl1	-0.283 (inactive)
GGUGGUGAGCAUCUACUAUTT against Alox5	0.565 (inactive)
GCGCAAAGUCGAAUCCAGUTT against Vgll1	-0.156 (inactive)
GGGUCUCUUGUGGUACAUCTT against Cln3	3.41 (active)
CCCAACAACCAACUAUUUUTT against Kcna1	3.36 (active)
GCAACGAAGUGAAUUUGUUTT against Epha5	-0.139 (inactive)
CCCGGUUCUUAGGUUUGUATT against Prr15l	1 (inactive)
GCUAGGAACGAGGAGCUAATT against Prrt3	1.07 (inactive)
GGACCGGUGUAAGCUUCGATT against Hinfp	2.05 (active)
CCAGCGAUCUUCCCAUUCUTT against Ccr8	-0.844 (inactive)
GGAGGUGGAUCAAAUGGCATT against Gnrh1	-0.667 (inactive)
GGAAUUUAGAAAAUGUGACTT against Vmn1r227	-2.67 (active)
GGCUCUAAAUUUUUUGUUCTT against Derl1	0.532 (inactive)
GGUAAAAGUGGGUAGGAAATT against Ptprh	0.595 (inactive)
GGCCCUAGAUAUUGAUUUUTT against Rbp2	-0.338 (inactive)
GGGUGACCUAAUCCAGUGUTT against Neurog3	2.5 (active)
GCAGGAGGUUUAUACAGCCTT against Spata5	-0.969 (inactive)

Sequence	z-score
GGCGGUACCUCUUCUUCAUTT against Aipl1	2.32 (active)
GCUUUUCAUAUCUCUUGCATT against Olfr1385	0.408 (inactive)
GGAAAAUGGAAUCUUCGGUTT against Pus10	-1.4 (inactive)
GGAGGAAAGAAAAGAUCCATT against Tie1	-0.102 (inactive)
CCUGGUGCCUUUAUCUACCTT against Ctxn1	0.907 (inactive)
CGCCACUGCUUUGAUUACUTT against Coa5	-1.51 (inactive)
GCAUCUGGUAAAAGGAGCATT against Rpap1	0.956 (inactive)
GCUGAAGAGGCGCAUACAUTT against 2610318N02Rik	3.07 (active)
GGUGAUGGGCAAGGUGUUCTT against Syvn1	0.25 (inactive)
GGGUUAUGAAGAGAAACUUTT against Gatad2b	0.236 (inactive)
GGUUGACUAUACUGAAAAGTT against Prrc2a	-0.606 (inactive)
CCGUAUUGUCACUUGUGGGTT against Arpc1a	0.479 (inactive)
GGGACAAAAACACAUGUACTT against Kif5c	0.773 (inactive)
GGAGAAUGAGUGGUAUCUGTT against Msh2	-1.48 (inactive)
GGAUGAAGAAGAUGAAGAUTT against Prepl	-2.62 (active)
GGAAAAGCAAGAGGAAAGATT against Ifnb1	2.39 (active)
GCAAUAUUUCAGCACACUGTT against Txndc16	-1.08 (inactive)
GGAACACUUUAAGACCAAATT against Fmnl1	0.482 (inactive)
GGUACAGCUUAUGGAUUAATT against Pdgfra	-0.193 (inactive)
GCUAAGUUCCAAGGCGACCTT against Serpinh1	2.77 (active)
